Screens: PubChem, Broad Institute
The list is not random: actives were taken first. Their share in the collection is about 3.4%.
MITF act: activators of MITF-driven TRPM1 promoter activity in SK-MEL-5 cells | SK-MEL-5 TRPM1-promoter luciferase, 24 h; % of positive control, neutral wells = 0 | activation, % at 12.5 µM | actives 0.75% (n = 300,000) | AID 588334;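 active = mean activation of at least 80% with every replicate also reaching 80%; inconclusive = mean reaches 80% but some replicate falls short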
Env fusion inh: inhibitors of HIV Env-mediated cell fusion | HeLa-JRFL Env/CEM21 cell fusion, luciferase | inhibition, % at 12.3 µM | actives 1.1% (n = 360,000);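 active = mean replicate inhibition score of at least 50 and every replicate individually at or above 50; inconclusive = only one of the two criteria met; inactive = mean below 50 and not all replicates reaching 50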
esBAF inh: inhibitors of esBAF chromatin remodeling in mouse ES cells; Bmi1-luciferase knock-in reporter, 24 h; 100% = twice the neutral-well signal; reporter increase, % at 12.5 µM; actives 2% (n = 350,000); in the data active = activation above about 40%; inconclusive = no clear call, values can overlap the other calls;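 also: a rise in the Bmi1 reporter signal indicates esBAF inhibition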
miR122 inh: inhibitors of miR-122 in Huh7 cells. Huh7 miR-122 Renilla luciferase sensor, 48 h; neutral wells = 0, positive control = 100. activation (reporter increase), % at 12.5 µM. actives 0.3% (n = 340,000);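 active = mean replicate activation score at least 90 and every replicate individually at or above 90; inconclusive = only one of the two criteria met; inactive = neither criterion met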;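 also: higher luciferase means less miR-122 activity so hits act as miR-122 inhibitors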
Wnt act: activates Wnt/beta-catenin signaling in a reporter cell assay; activator, plate reader; activation, % at 9.35 µM; actives 1.2% (n = 300,000); AID 743398; in the data active = activation above about 30%, passing the limit was not always enough; inconclusive = no clear call, values can overlap the other calls
Numbers stand for hits; - = inactive; ? = inconclusive; . = no result given; [ ] = remark or other dose.

SMILES	MITF act	Env fusion inh	esBAF inh	miR122 inh	Wnt act
CC1CN(Cc2csc(-c3ccc(Cl)cc3)n2)CC(C)O1 (centres undefined)	-	-	47	-	-
CCS(=O)(=O)Nc1ccc2c(c1)C(=O)N(C)C[C@H](OC)[C@@H](C)CN(C(=O)NC(C)C)[C@@H](C)CO2	.	.	-	-	.
CCCC(=O)Nc1ccc2c(c1)C(=O)N(C)C[C@H](OC)[C@@H](C)CN(C(=O)c1ccccc1F)[C@@H](C)CO2	.	-	-	-	.
CC1CCN(C(=O)CN2C(=O)c3ccccc3S2(=O)=O)CC1	-	-	-	-	48.4
COc1cccc(S(=O)(=O)N(C)C[C@@H]2Oc3cc(C4=CCCCC4)ccc3S(=O)(=O)N([C@@H](C)CO)C[C@@H]2C)c1	.	55[16.7 µM]	-	-	.
C[C@@H]1CCCCO[C@H](CN(C)S(=O)(=O)c2ccccc2)[C@@H](C)CN([C@H](C)CO)C(=O)c2cc(NC(=O)CCC(F)(F)F)ccc2O1	.	-	-	-	.
C[C@H](CO)N1C[C@H](C)[C@H](CN(C)Cc2cncnc2)Oc2cc(C#CC3CCCC3)ccc2S1(=O)=O	.	-	-	-	.
CCn1c(SCC(=O)N2CCCC2)nc2ccccc21	-	-	.	-	-
C[C@H](CO)N1C[C@H](C)[C@@H](CN(C)C(=O)CC2CC2)Oc2ncc(C#C[C@@H](C)O)cc2C1=O	.	-	-	-	.
CCCc1ccc2oc(C(=O)N3CCC(COC)C3)c(C)c2c1 (centres undefined)	103	-	54	-	-
O=[N+]([O-])c1ccccc1C=NNc1ccccc1	-	-	91	.	35
N#Cc1nc(COc2ccccc2)oc1N1CCCCC1	-	-	60	.	-
COc1ccc(C#Cc2cnc3c(c2)C(=O)N([C@H](C)CO)C[C@@H](C)[C@H](CN(C)C(C)=O)O3)cc1	.	-	-	-	.
Cc1ccsc1/C=N\NC(=O)c1ccc2c(c1)OCO2	.	-	-	-	39
COCc1c(C#N)c(NCCc2ccccc2)nc(C)c1[N+](=O)[O-]	-	-	.	.	-
Nc1ccc2nc3c(=O)n(C4CCCCC4)c(=O)[nH]c3nc2c1	-	-	-	-	42.9
C/C(=N/NC(=O)c1ccccn1)c1ccc(O)cc1	-	-	-	-	?
CC[C@]12c3[nH]c4ccc(Cl)cc4c3CCN1C(=O)[C@@H](CC(=O)NCC13CC4CC(CC(C4)C1)C3)C[C@@H]2C(=O)N1CCN(C(=O)C2CC2)CC1	-	58	-	-	-
CO[C@H]1CN(C)C(=O)c2cc(NC(C)=O)ccc2OC[C@H](C)N(Cc2nccs2)C[C@H]1C	.	-	-	-	.
O=C(Cc1ccccn1)NCC[C@@H]1CC[C@H](NS(=O)(=O)c2ccc(F)cc2)[C@H](CO)O1	.	-	-	.	.
Fc1ccccc1-c1nc(-c2cnccc2C(F)(F)F)no1	-	-	-	-	-
C=CCNC(=O)c1ccc2c3n(nc2c1)-c1ccccc1CO3	-	-	-	-	-
C[C@@H]1CN([C@@H](C)CO)C(=O)c2cc(NS(=O)(=O)c3cccs3)ccc2O[C@@H]1CN(C)S(=O)(=O)c1cn(C)cn1	.	-	-	-	.
CCCc1cc(C(=O)NC2CCCC2)no1	-	-	-	-	-
COCC(=O)Nc1ccc2c(c1)C(=O)N(C)C[C@@H](OC)[C@@H](C)CN[C@@H](C)CO2	.	-	-	-	.
SMILES	MITF act	Env fusion inh	esBAF inh	miR122 inh	Wnt act
C[C@@H]1CCCCO[C@@H](CN(C)C(=O)Cc2ccccc2)[C@H](C)CN([C@@H](C)CO)C(=O)c2cc(NC(=O)c3ccncc3)ccc2O1	.	-	-	-	.
Cc1ccc(CNC(=O)Nc2ccccc2)c(C)c1	117.6	-	70.8	-	-
CC1CCc2c(sc(NC(=O)C3=COCCO3)c2C(N)=O)C1 (centres undefined)	-	-	-	.	-
O=[N+]([O-])c1ccc(Sc2ccccc2)nc1	-	.	-	-	-
Cc1ccc(S(=O)(=O)N[C@@H]2C=C[C@H](CC(=O)N3CCc4ccccc4C3)O[C@@H]2CO)cc1	.	-	-	.	.
C[C@H](CO)N1C[C@H](C)[C@H](CN(C)S(=O)(=O)c2ccccc2)Oc2c(NC(=O)c3ccncc3)cccc2C1=O	.	-	-	-	.
COc1ccc([C@@H]2[C@@H]3C(=O)N(C(C)(C)C)C(=O)[C@@H]3[C@]3(CC(C)C)C(=O)N(c4cccc(F)c4)C(=O)N23)cc1	-	99	-	.	-
COc1ccc(NC(=O)c2cc3ccccc3cc2OC)cc1OC	-	-	.	.	-
Cc1noc(C)c1NC(=O)Nc1ccc2c(c1)CC(=O)N([C@@H](C)CO)C[C@@H](C)[C@H](CN(C)Cc1ccc(C(=O)O)cc1)O2	.	-	-	-	.
Cc1noc(C)c1NC(=O)Nc1ccc2c(c1)C(=O)N([C@H](C)CO)C[C@@H](C)[C@H](CN(C)C(=O)Nc1ccc(F)cc1)OCCCC[C@@H](C)O2	.	-	-	-	.
COc1cc(/C=C2/C(=N)N3C(SC)=NSC3=NC2=O)ccc1OC(=O)c1ccco1	-	-	46	-	-
CN(C)CC(=O)N[C@H]1CC[C@@H](CC(=O)NCc2ccc(Cl)cc2)O[C@@H]1CO	.	-	-	.	.
COc1cccc(C2C(=O)N(C3CCCCC3)CC(=O)N2Cc2ccc(F)cc2)c1 (centres undefined)	-	.	-	-	-
CC(C)c1cn(CC[C@@H]2CC[C@H](NS(=O)(=O)c3ccc(Cl)cc3)[C@H](CO)O2)nn1	.	-	-	.	.
C=CCSc1n[nH]c(-c2ccc(OC)cc2)n1	101	-	54	-	.
Fc1ccc2cnc(C3=CCCCC3)cc2c1	103	-	?	.	33
N#C/C(=C\c1ccc(OCc2ccc(F)cc2)cc1)C(=O)Nc1cccc(C(=O)O)c1	-	-	-	-	51
COc1cc(/C=N\Nc2nc3ccccc3o2)cc(OC)c1OC	-	-	51	-	?
O=C(CN1CCOCC1)N1CC[C@@H]2[C@H](CO)Nc3ccc(-c4ccccc4F)cc3[C@@H]21	.	.	41.6	-	.
CN(C)C(=O)[C@@H]1[C@@H](CO)[C@@H]2Cn3c(ccc(C4=CCCC4)c3=O)[C@H]1N2CC1CCCC1	.	-	.	.	.
Clc1ccc(-c2nc3c4ccccc4ccn3c2Cc2ccsc2)cc1	.	65	.	.	-
O=C(Nc1ccc(Cl)cn1)c1ccc([N+](=O)[O-])o1	-	-	.	.	54
C[C@H]1CN([C@@H](C)CO)C(=O)Cc2cc(NC(=O)Nc3ccc4c(c3)OCO4)ccc2O[C@@H]1CN(C)Cc1ccccc1	.	-	48.0	-	.
